# PubChem BioAssay AID1851 (National Center for Advancing Translational Sciences (NCATS), 2009)
# About 2,600 (16%) of roughly 16,000 compounds were called active. Another 20% or so got no clear call; they are omitted. The call rests on the fitted dose curve; in most records, active means well fitted curve in the direction sought with a large enough effect; inconclusive means small, poorly fitted or top-dose-only effect, or effect the other way; inactive means no such curve, though single readings can be large or run the other way. A selection follows.
# Biological target: Cytochrome P450 2D6 (Homo sapiens) (UniProt P10635)
# Sequence (P10635 whole entry, looked up): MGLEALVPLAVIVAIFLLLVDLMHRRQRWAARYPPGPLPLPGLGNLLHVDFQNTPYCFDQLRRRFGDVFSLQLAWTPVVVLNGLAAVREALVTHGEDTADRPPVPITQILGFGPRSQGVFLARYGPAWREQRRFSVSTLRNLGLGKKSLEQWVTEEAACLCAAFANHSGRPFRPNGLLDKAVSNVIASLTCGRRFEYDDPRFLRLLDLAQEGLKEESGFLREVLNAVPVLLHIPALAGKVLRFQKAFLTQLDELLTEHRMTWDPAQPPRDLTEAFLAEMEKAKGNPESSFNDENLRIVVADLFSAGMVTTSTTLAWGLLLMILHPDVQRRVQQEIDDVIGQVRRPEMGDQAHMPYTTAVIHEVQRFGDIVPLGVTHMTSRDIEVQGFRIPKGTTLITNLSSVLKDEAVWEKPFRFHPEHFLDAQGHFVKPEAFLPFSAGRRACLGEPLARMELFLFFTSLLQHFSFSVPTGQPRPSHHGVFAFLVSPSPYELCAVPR
# Test: Cytochrome panel assay with activity outcomes
# Settings: recombinant CYP, pro-luciferin dealkylation, luminescence, p450-cyp2d6; series mostly up to 57.1 µM
# On the % scale 0 is the no-effect control and ±100 the full control effect.
SMILES,AC50,"activity, negative = inhibition"
O=c1onc2cnc3ccccc3n12,inactive,–
COn1c(SCc2cccc(Cl)c2)nc2ccccc2c1=O,0.891 µM (active),–
Cc1cnn(-c2cc(N/N=C/c3ccccc3)ncn2)c1,inactive,–
CCCn1c(=O)c2[nH]c(-c3ccccc3)nc2n(CCC)c1=O,inactive,–
O=C(N/N=C/C1C(c2ccccc2)C1(Cl)Cl)c1cccc(Br)c1 (stereo unspecified),7.08 µM (active),–
C[C@@H](N=C(N)N)C(=O)O,–,9.93% [at 11.4 µM] (inactive)
C=CCn1c(SCc2ccc3c(c2)OCO3)nc2scc(-c3ccco3)c2c1=O,inactive,–
CC1(C)CC(=O)C2=C(C1)N(Cc1ccccc1)C(=O)C2(O)C(F)(F)F (stereo unspecified),inactive,–
COc1ccc(CCC(C)NC2C3CC4CC(C3)CC2C4)cc1 (stereo unspecified),3.55 µM (active),–
CCCN(CC1CC1)c1nc(C)nc(Nc2c(Cl)cc(Cl)cc2Cl)c1Cl,1.58 µM (active),–
COCCn1c(=O)c(-c2cccc(C#N)c2)nc2cnc(N3CCN(C)CC3)nc21,inactive,–
CCn1c2ccc(Cl)cc2c2nc3ccccc3nc21,inactive,–
CNc1ncnc2ccc(-c3ccccc3C#N)cc12,inactive,–
COc1cccc(NC(=O)Cc2c(C(=O)O)[nH]c3ccccc23)c1,inactive,–
O=C(CN1CCN(Cc2ccccc2)CC1)c1ccc(Br)cc1,1.41 µM (active),–
Cc1ccccc1NC(=S)NC(=O)c1cc(-c2ccccc2)nc2ccccc12,inactive,–
Cc1ccc(CCN2CC(C(=O)NC3CCCC3)CC2=O)cc1 (stereo unspecified),inactive,–
Cc1cc(CC(=O)O)n(C)c1C(=O)c1ccc(Cl)cc1,–,-4.31% [at 25.6 µM] (inactive)
O=C(NC(C(=O)c1ccccc1)n1cnccc1=O)c1ccccc1 (stereo unspecified),inactive,–
Cc1ccccc1NC(=O)C1CC(=O)N(c2ccc3c4c(cccc24)CC3)C1 (stereo unspecified),inactive,–
CN1CCc2ccccc2[C@@H]1Cc1ccccc1NC(=O)c1sc2ccccc2c1Cl,0.0794 µM (active),–
CN(Cc1ccco1)c1ncnc2ccc(-c3ccccc3C#N)cc12,15.8 µM (active),–

SMILES,AC50,"activity, negative = inhibition"
CN1CCN(c2ncnc3ccc(-c4cccc(C#N)c4)cc23)CC1,inactive,–
Cc1nc(SC2CC(=O)N(c3ccc([N+](=O)[O-])cc3)C2=O)nc2c1CCCC2 (stereo unspecified),inactive,–
CCN(CC)S(=O)(=O)N1CCC(C(=O)NCc2ccc(C)cc2)CC1,inactive,–
O=[N+]([O-])c1cccc(/C=N/Nc2cc(Cl)nc(-c3ccccc3)n2)c1,inactive,–
O=C(COc1ccc(Cl)cc1)NCCC1=CCCCC1,inactive,–
CSc1nc(N)nc(SCC(=O)Nc2ccc(Cl)cc2)c1C#N,2.24 µM (active),–
Cc1ccccc1N(C(=O)Cc1cccs1)C(C(=O)NCC1CCCO1)c1cccnc1 (stereo unspecified),inactive,–
COc1cccc(-c2csc(N3CCN(C(=S)Nc4ccccc4)CC3)n2)c1,inactive,–
COC(=O)C/C=C\[C@@H](C)[C@@H](/C=N\O[C@@H](C)c1cn([C@H]2COC[C@H]2O)nn1)OC,–,15.1% [at 11.4 µM] (inactive)
CC(C)CO/N=C1/C[C@@H](O)[C@@H](O)[C@@H]2[C@@H]3C(=O)N([C@@H](C)c4ccccc4)C(=O)[C@H]3CC[C@@H]12,–,17.4% [at 11.4 µM] (inactive)
CCOC(=O)c1cc2c(ccn2C)n1CC(=O)N1CCCC(C)C1 (stereo unspecified),inactive,–
O=C(/C=C/c1ccccc1)NNC(=O)c1cccnc1,inactive,–
Oc1ccccc1C(Sc1nc2ccccc2s1)Sc1nc2ccccc2s1,–,-20.9% [at 11.4 µM] (inactive)
CN(C)Cc1ccccc1-c1nccc(N(C)Cc2ccco2)n1,0.794 µM (active),–
O=C(c1cc(C(F)(F)F)cc(C(F)(F)F)c1)N1CCC[C@@]2(CCN(Cc3ccncc3)C2)C1,5.01 µM (active),–
O=C(O)c1ccccc1C(=O)Nc1nccs1,inactive,–
Cc1ccc(C2(C)NC(=O)N(CC(=O)Nc3cc(C)on3)C2=O)cc1 (stereo unspecified),inactive,–
O=S1(=O)N[C@H]2CC[C@@H]3NS(=O)(=O)N[C@H]4CC[C@H](N1)N4S(=O)(=O)N23,–,12.7% [at 11.4 µM] (inactive)
O=S1(=O)CCN(c2ccccc2CC(c2c[nH]c3ccccc23)c2c[nH]c3ccccc23)CC1,–,-18% [at 11.4 µM] (inactive)
Cc1ccc(NC(=O)CN(C)C(=O)CSc2n[nH]c(N)n2)cc1,inactive,–
COc1ccc(-n2c(SC)nc(O)c(Cc3ccccc3)c2=O)cc1,inactive,–
O=C(NN1C(=O)c2ccccc2C1=O)C1CCCCC1,inactive,–

SMILES,AC50,"activity, negative = inhibition"
CCN(Cc1ccncc1)C(=O)[C@@H](CO)c1ccccc1,inactive,–
CC1(C)c2ssc(=S)c2-c2ccccc2N1C(=O)CSC1=NCCS1,inactive,–
Cc1cc(-c2cc(-c3ccc(Cl)cc3)nc(N)c2C#N)co1,inactive,–
CS(=O)(=O)N1CCC2(CC1)CN(c1ccncc1)C2,inactive,–
S=C1NC2=C(C(c3ccc(Br)cc3)N1)N1CCC2CC1 (stereo unspecified),inactive,–
COc1cccc(-c2cc(NCc3ccccc3)ncn2)c1,12.6 µM (active),–
Cc1ccc(OCC(=O)N/N=C\c2c(C)n(C)c3ccccc23)c([N+](=O)[O-])c1,inactive,–
CCOC(=O)C(=CNc1ncccc1C)C(=O)OCC,8.91 µM (active),–
Fc1ccc(CSc2nnc(-c3cc4c(s3)-c3ccccc3CC4)o2)cc1,inactive,–
O=C(O)COC(=O)Cc1ccccc1Nc1c(Cl)cccc1Cl,inactive,–
Cc1ccc(C(=O)NCc2ccc(N3CCN(C(=O)OC(C)(C)C)CC3)cc2)cc1,inactive,–
CC(=O)N1CCc2cc(S(=O)(=O)CCC(=O)Nc3c(C)n(C)n(-c4ccccc4)c3=O)ccc21,inactive,–
Cc1ccc(CNC(=O)C2(NC(=O)Nc3ccc(C)cc3)CCCCC2)cc1,inactive,–
COc1ccc(NC(=O)c2cc3n(n2)C(C(F)(F)F)CC(c2ccc4c(c2)OCO4)N3)cc1OC (stereo unspecified),inactive,–
COc1ccc(C(=O)N2CCC3(CC2)CN(C(=O)Nc2cccc(C#N)c2)C3)cc1,inactive,–
CCC(CC)C(=O)Nc1ccc(C)c(O)c1,17.8 µM (active),–
O=C1c2ccccc2C(=O)c2c(NC3CCCCC3)ccc(Nc3ccc(S(=O)(=O)O)cc3)c21,–,-10.8% [at 11.4 µM] (inactive)
CCCCN1CCCC[C@H]1C(=O)Nc1c(C)cccc1C,0.501 µM (active),–
COc1cccc(-c2nccc(NCc3cccs3)n2)c1,0.316 µM (active),–
Cc1cccc(-n2cccc2)c1C#N,inactive,–
COc1ccc(Oc2ncc3ncc(=O)n(C)c3n2)cc1,inactive,–
CCc1ccc(OCC(=O)Nc2ccc(-c3nc4ccccc4o3)c(O)c2)cc1,inactive,–
